Assay outcomes deposited in PubChem by National Center for Advancing Translational Sciences (NCATS).
Hits are enriched below; roughly 19% of the tested compounds scored in any of these assays.
uPA surface inh – cell surface uPA generation inhibition; cell surface uPA generation assay, qHTS; Potency, µM (titrated, usually from 38.3 µM), inactives show top-dose activity change, negative = inhibition, most hits filed as inhibitors; 0.31% of 330,000 active; active = well fitted inhibition curve with a large enough effect; inconclusive = small, poorly fitted or top-dose-only effect; inactive = no such curve, though single readings can be large or run the other way; tested in mouse RAW 264.7 cells; note: potency is the fitted concentration of half-maximal effect; nearly all actives have a fitted effect of over 55% in size
TDP1 cell CPT – growth inhibition of DT40 Tdp1-/-;hTDP1 cells with camptothecin (screen for TDP1 inhibitors) | 12% of 420,000 active | chicken DT40 Tdp1-/-;hTDP1 cells + 20 nM CPT, ATP luminescence, 48 h | AID 686979 | Potency, µM (top dose mostly 46.2 µM), inactives show at the top dose activity change, negative = growth inhibition, most hits filed as inhibitors; note: potency is the fitted concentration of half-maximal effect; nearly all actives have a fitted effect of over 55% in size
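Chicken DT40 Tdp1-/- cells complemented with human TDP1, 400 cells/well, exposed to compounds plus 20 nM camptothecin for at least 48 h at 37 C; viability read as ATP content by CellTiter-Glo luminescence.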
HT1080 IDH1KD tx – kills HT-1080 cells with IDH1 knockdown | HT-1080 IDH1 knockdown viability, ATP luminescence, 48 h | Potency, µM (series often up to 46.1 µM), without a hit: top-dose activity, negative = toxicity, actives largely listed as cytotoxic | 2% of 360,000 active;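 note: potency is the fitted concentration of half-maximal effect; 0% = DMSO wells and -100% = cell-free medium wells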
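Cytotoxicity counter-line: IDH1KD HT-1080, 48 h, CellTiter-Glo. Curves classed by r2, magnitude and activity.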
IL1B secr inh – blocks inflammasome-driven IL-1 beta release | THP-1 LPS/ATP IL-1B secretion, AlphaLISA, 16 h; active compounds read low | activity change, % at 57.5 µM | 4.7% of 360,000 active; in the data active = activity change below about -50%; inconclusive = mostly about -30% to -49%
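Secreted IL-1B measured by AlphaLISA bead assay after 16 h compound exposure of THP-1 cells; compounds (final up to 57.5 uM) added 1 h before LPS (250 ng/mL) and ATP (1.25 mM) stimulation; lower signal means less secretion.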
HT1080NT lethal – kills 2HG-producing HT-1080-NT fibrosarcoma cells; HT-1080-NT fibrosarcoma viability, CellTiter-Glo ATP luminescence, 48 h; Potency, µM (doses to about 46.1 µM), for the others: at the highest dose activity, negative = less viability, actives largely listed as cytotoxic; 1.6% of 360,000 active; AID 686970;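 note: NT is the 2HG producing partner of a matched IDH1 knockdown line; potency is the fitted concentration of half-maximal effect; 0% = DMSO-treated cells and -100% = media-only wells without cells; nearly all actives have a fitted effect of over 55% in size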
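Luminescent CellTiter-Glo readout after 48 hours of compound exposure at 37 degrees C defined viability of HT-1080-NT cells. Activity was normalized to DMSO wells and cell-free media wells; concentration-response curves were fitted and assigned curve classes.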
TDP1 cell noCPT – qHTS for Inhibitors of human tyrosyl-DNA phosphodiesterase 1 (TDP1): qHTS in cells in absence of CPT; DT40 Tdp1-/- hTDP1 cells, no CPT, ATP luminescence, 48 h; Potency, µM (doses to about 46.2 µM), without a hit: top-dose activity change, negative = growth inhibition, hits mostly inhibitors; 15% of 420,000 active; note: potency is the fitted concentration of half-maximal effect; nearly all actives have a fitted effect of over 55% in size
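Chicken DT40 Tdp1-/- cells stably complemented with human TDP1 were seeded at 400 cells/well with DMSO in place of 20 nM camptothecin. After compound pinning, cells grew at least 48 hr at 37 °C; viability read by CellTiter-Glo luminescence.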
Active calls of the source: *; u = inconclusive; x = not tested or not shown; ! = not confirmed by another sample; [ ] = remark or other dose. Unless noted, calls come from the whole dose curve; as a rule, active = well fitted curve in the direction sought with a large enough effect; inconclusive = small, poorly fitted or top-dose-only effect, or another doubt; inactive = no such curve, though single readings can be large; an effect the other way counts as inactive or inconclusive. Unless noted, % is set by controls: 0 for no effect and ±100 for the full control effect.

SMILES | uPA surface inh | TDP1 cell CPT | HT1080 IDH1KD tx | IL1B secr inh | HT1080NT lethal | TDP1 cell noCPT
Cc1ccc(-c2cc(-c3ccc(F)cc3)nc(N)c2C#N)o1 | -9% | u | -6% | -14 | -3% | 18µM*
Cc1ccc(C2CC(=O)c3cnc(N4CCc5ccccc5C4)nc3C2)cc1 (stereo not drawn) | 3% | u | -3% | 15 | -3% | 18µM*
CC(C)(C)c1ccc(CC(=O)N2CCC2(C)C(=O)Nc2ccc3[nH]ncc3c2)cc1 (stereo not drawn) | x | 15µM* | 2% | -1 | 6% | 9.2µM*
O=C(Cn1c(=O)c(CNc2ccccc2)cc2cc3c(cc21)OCCO3)Nc1ccccc1Cl | x | -121% | x | x | x | u
CCC(C)C(=O)Nc1nc(-c2ccc3c(c2)NC(=O)CO3)cs1 (stereo not drawn) | -6% | u | -8% | -15 | -10% | 18µM*
COc1ccc(CN2C(=O)C(CC(=O)NC3CCCC3)CC(C(=O)N3CCOCC3)=C2C)cc1 (stereo not drawn) | x | -16% | 14% | -13 | 21% | -9%
Cc1ccc(S(=O)(=O)N2CCCCCC2)cc1[N+](=O)[O-] | 6% | u | 4% | -7 | 0% | 10µM*
Cc1sc(NC(=O)CN(Cc2ccccc2)C(=O)C2CC2)c(C(N)=O)c1C | 3% | 8.2µM* | -2% | 33 | -2% | 4.6µM*
O=C(O)c1cccc(Nc2nc3ccccc3nc2NS(=O)(=O)c2ccc(F)cc2)c1 | 2% | 1% | -1% | 21 | -2% | 6%
CC(C)Cn1cnc2c(SCc3ccccc3)nc(N)nc21 | -5% | -4% | -13% | -50* | -14% | u
CC(=C1C(=O)c2ccccc2C1=O)N1CCN(c2ccc(F)cc2)CC1 | -2% | 1% | -3% | 4 | -1% | -27%
Cc1[nH]n(-c2ccccc2)c(=O)c1/C=N/N1C(=O)c2cccc3cccc(c23)C1=O | -6% | u | u | 83 | u | 16µM*
CC1=C(C(N)=O)C(c2ccc(F)cc2)n2nc(-c3ccc(N(C)C)cc3)nc2N1 (stereo not drawn) | x | 0% | x | x | x | 1%
COc1ccc(-c2cc(=O)c3c(OC)c(OC)c(OC)c(OC)c3o2)cc1 | 3% | 23µM* | 8% | u | 1% | 16µM*
O=c1cc(-c2ccc(O)c(O)c2)oc2cc(OC3OC(CO)C(O)C(O)C3O)cc(O)c12 (stereo not drawn) | x | 5% | x | x | x | -2%
CCN(C[C@H]1N[C@@](Cc2ccccc2)(C(=O)OC)[C@H]2C(=O)N(C)C(=O)[C@@H]12)S(=O)(=O)c1ccc(C(F)(F)F)cc1 | 17% | 23µM* | -27% | -25 | -14% | 18µM*
COc1ccccc1C1OC(=O)CC1C(=O)OC[C@@H]1CCCN2CCCCC12 (stereo partly drawn) | x | 21%[9.04 µM] | x | x | x | -16%[9.04 µM]
CCOC(=O)c1sc(NC(=O)c2c(C)nn(Cc3ccccc3)c2C)cc1C | 0% | 16µM* | u | -20 | u | u
CCOC(=O)C1=C(COC(=O)/C=C/c2ccc(O)c(OC)c2)NC(=O)NC1C (stereo not drawn) | -13% | u | -5% | u | -10% | u
Cc1nc(-c2ccccc2)sc1-c1ccc(SCC(=O)Nc2ccccc2)nn1 | x | u | x | x | x | 23µM*
C=CCOC(=O)C1=C(C)NC(SC)=C(C#N)C1c1ccc(OCC)cc1 (stereo not drawn) | -8% | u | u | -75*! | u | u
CCc1ccc(-c2cc(C)no2)cc1S(=O)(=O)N1CCOc2ccc(C)cc21 | -19% | u | u | 0 | -10% | u
CC(C)C[C@H]1COc2cc(N3CCC[C@H]3CO)ccc2S(=O)(=O)N1 | x | -25% | 26% | 6 | 11% | -18%
COCCn1c(SCC(=O)c2ccc(C)cc2C)nc2cc(C(=O)NC3CCCC3)ccc2c1=O | x | 4% | x | x | x | -18%
CCOCCCNC(=S)N(CCO)Cc1cc2cc3c(cc2[nH]c1=O)OCCO3 | u | -8% | -11% | 14 | 0% | 6%
SMILES | uPA surface inh | TDP1 cell CPT | HT1080 IDH1KD tx | IL1B secr inh | HT1080NT lethal | TDP1 cell noCPT
COc1ccc2ccccc2c1-c1sc(Nc2ccccc2)n[n+]1-c1ccc(F)cc1 | u | 21µM* | u | -78* | u | 13µM*
O=C(NCc1ccccc1)C(=O)NCC(c1ccco1)S(=O)(=O)c1ccccc1 (stereo not drawn) | x | -5% | x | x | x | -20%
C#Cc1ccccc1OCCCN1CCC(C(O)(c2ccccc2)c2ccccc2)CC1 | x | 9.2µM* | 16µM* | 0 | 16µM* | 8.2µM*
CCCCCCC(=O)N(O)C1CC(=O)N(c2ccc(C)cc2)C1=O (stereo not drawn) | -11% | 2.9µM* | -8% | -4 | -14% | 5.8µM*
O=C(/C=C/c1ccc(S(=O)(=O)N2CCOCC2)cc1)NCc1ccc(Cl)cc1 | -14% | u | -22% | -62* | -16% | 18µM*
CCOC(=O)C1(Cc2cccc(F)c2)CCN(C2CCOCC2)CC1 | -3% | -4% | 17% | -13 | 9% | -9%
Cc1ccc(NC(=O)C2CCCN2S(=O)(=O)c2cccc3cccnc23)cc1C (stereo not drawn) | x | u | x | x | x | 21µM*
O=C(/C=C/c1ccc(F)cc1)NC(=S)N1CCCCC1c1cccnc1 (stereo not drawn) | 5% | -3% | 8% | -2 | u | -15%
O=c1c2ccccc2oc2ccc(-c3ccoc3)cc12 | x | -107% | x | x | x | u
Cc1ccc(N(CCC(=O)O)S(=O)(=O)c2ccccc2)cc1 | 0% | -11% | 7% | 0 | 2% | -8%
CCN(CC)C(=O)c1sc2c(c1C)c(=O)n(-c1ccccc1)c(=O)n2CC(=O)Nc1ccc(C)cc1C | x | u | x | x | x | -5%
Cc1nn(Cc2ccc(Cl)cc2)c(=O)n1N(C)c1ncc(C(F)(F)F)cc1Cl | -2% | 21µM* | -19% | 5 | -21% | 21µM*
O=C(CCN1CCN(c2ccccc2)CC1)Nc1ccc(Cl)cc1 | -1% | 0% | -23% | -8 | -12% | -25%
CCOc1ccccc1C(=O)N(Cc1ccco1)Cc1ccccc1F | x | 21µM* | x | x | x | 21µM*
O=C(Nc1nonc1NC(=O)c1cccs1)c1cccs1 | -10% | 26µM* | -21% | 1 | -19% | 23µM*
CN(C)CCNC(=O)C(c1ccccc1)c1ccccc1 | 3% | -5% | 0% | -15 | 8% | -23%
